“And” between values parts separate entries of the source, which are not always exact repeats. Equal entries are not always repeated. Records with an inconclusive call do not appear. Where a structure was tested more than once in an assay, its records may differ in their call. The source made the active and inactive calls. How the source made its calls: active means hit-call score of the fitted dose curve at least 0.9, where 1 is the maximum; inconclusive means response in the unintended direction; inactive means score below 0.9.
Experiments:
[1] = TOX21_p53_BLA_p2_viability: Viability Assessment in the Tox21 HCT-116 p53 Agonism Beta-lactamase Assay, Phase 2 (AID 2283591);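 further: compound exposure lasted 16 h at 37 °C; actives lower the ATP signal meaning cytotoxicity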
Outline: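 HCT-116 p53-bla cells (4000/well) rested 5 h at 37C, then received compounds in DMSO (217-fold dilution) for 16 h at 37C, 5% CO2. After the CCF4 read, CellTiter-Glo was added; ATP luminescence was read after 30 min at room temperature.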

[2] = target: Cellular tumor antigen p53 (Homo sapiens) (UniProt P04637); assay: TOX21_p53_BLA_p2_ratio: Tox21 HCT-116 p53 Agonism Beta-lactamase Assay, Ratio, Phase 2 (AID 2283592)
Chain of Cellular tumor antigen p53 (Homo sapiens) (P04637 whole entry, looked up): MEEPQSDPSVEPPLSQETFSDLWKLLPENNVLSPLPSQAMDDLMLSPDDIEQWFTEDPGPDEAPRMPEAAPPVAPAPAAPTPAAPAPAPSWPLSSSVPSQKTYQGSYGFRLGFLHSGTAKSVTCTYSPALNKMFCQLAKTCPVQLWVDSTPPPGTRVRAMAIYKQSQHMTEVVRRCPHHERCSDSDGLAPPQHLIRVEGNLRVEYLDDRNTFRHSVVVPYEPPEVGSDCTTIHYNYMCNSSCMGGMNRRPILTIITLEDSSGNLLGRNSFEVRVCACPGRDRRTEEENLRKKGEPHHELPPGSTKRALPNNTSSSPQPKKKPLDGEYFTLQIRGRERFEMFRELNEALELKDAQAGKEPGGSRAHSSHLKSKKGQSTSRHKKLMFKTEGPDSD
Outline: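 DMSO-normalized, positive-direction endpoint derived from the 460 nm/530 nm FRET ratio in HCT116 p53 beta-lactamase reporter cells exposed 16 h at 37C and loaded with CCF4-AM for 2 h.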

[3] = TOX21_p53_BLA_p3_viability: Viability Assessment in the Tox21 HCT-116 p53 Agonism Beta-lactamase Assay, Phase 3 (AID 2283593);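 further: cells exposed to compound for 16 h before reading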
Outline: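 HCT-116 cells (4000/well) rested 5 h at 37C, then got DMSO compounds by pin tool (217-fold dilution) for 16 h at 37C, 5% CO2. After the bla read, CellTiter-Glo was added and luminescence read at 30 min, room temperature.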

[4] = target: Cellular tumor antigen p53 (Homo sapiens) (UniProt P04637); assay: TOX21_p53_BLA_p3_ratio: Tox21 HCT-116 p53 Agonism Beta-lactamase Assay, Ratio, Phase 3 (AID 2283596)
Outline: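 Cells were seeded at 4000/well, rested 5 h at 37C, then dosed with DMSO compound solutions (217-fold dilution) for 16 h. CCF4-AM substrate was loaded for 2 h at room temperature, and the 460/530 nm emission ratio was fitted for gain of signal versus DMSO.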

[5] = TOX21_p53_BLA_p4_viability: Viability Assessment in the Tox21 HCT-116 p53 Agonism Beta-lactamase Assay, Phase 4 (AID 2283597);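 further: hits lower the luminescence signal meaning cytotoxicity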
Outline: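 In this multiplexed secondary endpoint, HCT116 cells (4000 per well, compound at 5 h, 16 h treatment) received CellTiter-Glo after the beta-lactamase read. Luminescence after 30 min RT reflects ATP, and falling signal marks cytotoxicity.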

[6] = target: Cellular tumor antigen p53 (Homo sapiens) (UniProt P04637); assay: TOX21_p53_BLA_p5_ratio: Tox21 HCT-116 p53 Agonism Beta-lactamase Assay, Ratio, Phase 5 (AID 2283599)
Outline: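 HCT-116 cells carrying a p53-inducible beta-lactamase reporter were seeded at 4000 cells/well and dosed after 5 h with compound in DMSO (217-fold dilution). After 16 h at 37C, CCF4-AM substrate was added for 2 h, and the 460/530 nm emission ratio was scored as gain-of-signal versus DMSO.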

[7] = ATG_XTT_Cytotoxicity: Cytotoxicity Assessment in the Attagene TRANS-FACTORIAL HepG2 Assay (AID 2283584)
Outline: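 24 h chemical exposure of reporter-transfected HepG2; XTT signal loss vs DMSO indicates cytotoxicity.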

[8] = target: Cellular tumor antigen p53 (Homo sapiens) (UniProt P04637); assay: TOX21_p53_BLA_p4_ratio: Tox21 HCT-116 p53 Agonism Beta-lactamase Assay, Ratio, Phase 4 (AID 2283601)
Outline: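 HCT116 cells carrying an inducible beta-lactamase reporter were plated at 4000 cells/well, rested 5 h, then exposed to compounds in DMSO (217-fold dilution) for 16 h at 37C. CCF4-AM substrate was loaded 2 h at room temperature; 460/530 nm emission ratio scored gain-of-signal versus DMSO.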

[9] = TOX21_p53_BLA_p5_viability: Viability Assessment in the Tox21 HCT-116 p53 Agonism Beta-lactamase Assay, Phase 5 (AID 2283600)
Outline: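 Here cell health was gauged by ATP levels in wells holding 4000 cells, each treated 16 h with DMSO-delivered compounds at 217-fold dilution; reduced luminescence marked toxicity.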

Measured: AC50

Cc1ccc(Nc2ccc(O)c3c2C(=O)c2ccccc2C3=O)cc1
not listed: [7] | [8] | [9]
inactive: all other assays above

CC(C)=CCCC(C)CC=O (stereo not given)
inactive: [7] | [2] | [4] | [6] | [8]

CC(C)=CCC/C(C)=C/COC=O
not listed: [1] | [3] | [4]
inactive: all other assays above

C=C[Si](OCC)(OCC)OCC
inactive: [7] | [3] | [8]

C=C(C)C(=O)OCCOC(=O)CC(C)=O
not listed: [1] | [3] | [5]
inactive: all other assays above

OCCCCCO
not listed: [1] | [3] | [5]
inactive: all other assays above

CCCCCCCCCCCCN
inactive: [1] | [2] | [4] | [6] | [9] | [8]
active: [1] 51.6 µM | [2] 85 µM | [3] 80.4 µM and 66.7 µM | [5] 62.2 µM | [6] 83.1 µM | [9] 84.5 µM | [8] 86.1 µM

O=S(=O)(O)c1cccc2c(S(=O)(=O)O)cccc12
inactive: [7] | [4] | [5] | [8]

CC1CC(OC(=O)c2ccccc2O)CC(C)(C)C1 (stereo not given)
active: [3] 22.5 µM
inactive: [1] | [2] | [3] | [4] | [5] | [6] | [9] | [8]

CC(=O)OCCOC(C)=O
active: [4] 87.2 µM
inactive: [1] | [2] | [3] | [4] | [5] | [6] | [9] | [8]

CCCCCCCCCCCCCC(=O)O
not listed: [7]
inactive: all other assays above

O=C1CCCCCCCCCCCCCCO1
inactive: [7] | [2] | [6] | [9] | [8]

COc1ccc(Cl)cc1C
inactive: [7] | [2] | [4] | [6]

O=S(=O)(O)c1ccc(O)c2ncccc12
not listed: [1] | [2] | [5]
inactive: all other assays above

— PubChem BioAssay (EPA / NIEHS)
